Results: PubChem BioAssay (NCI)
Compounds without any hit were thinned out: in the full panel of roughly 79,000, 15% have a hit. A number with no mark means an inactive call. Activity calls are given as the source filed them. No stated cut-off is given here; in the data, active means growth inhibition above about 70%; inactive means the rest.

Legend:
[1] = NCI Yeast Anticancer Drug Screen. Data for the rad50 strain (AID 155);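 further: 0% = growth of vehicle-only cultures of the same strain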; details: S. cerevisiae rad50 strain growth inhibition; at 50.0 µM; hits give high values
Summary of the method: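 Relative growth inhibition (compound vs vehicle) was measured in yeast with a defined repair-gene alteration.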

[2] = NCI Yeast Anticancer Drug Screen. Data for the mec2-1 strain (AID 157); details: S. cerevisiae mec2-1 strain, at 50.0 µM, hits give high values
Summary of the method: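 Each compound was tested on mec2-1 yeast, a strain altered in DNA damage repair or cell cycle control. Growth inhibition is reported relative to vehicle.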

[3] = NCI Yeast Anticancer Drug Screen. Data for the sgs1 mgt1 strain (AID 161);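 further: 0% = growth of cultures given vehicle only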; details: S. cerevisiae sgs1 mgt1 strain, at 50.0 µM, hits give high values
Summary of the method: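 Inhibition of yeast growth, normalised to vehicle-treated controls, is reported for a strain bearing genetic alterations in DNA damage repair.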

[4] = NCI Yeast Anticancer Drug Screen. Data for the cln2 rad14 strain (AID 165);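 further: 0% = growth equal to vehicle treated cultures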; details: S. cerevisiae cln2 rad14 strain, at 50.0 µM, hits give high values
Summary of the method: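 Test compounds were added to cln2 rad14 yeast cultures; inhibition of growth was then determined by comparison with vehicle treatment.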

[5] = NCI Yeast Anticancer Drug Screen. Data for the bub3 strain (AID 167); details: S. cerevisiae bub3 mutant strain, at 50.0 µM, hits give high values
Summary of the method: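 Screening used yeast with an engineered genetic alteration affecting cell cycle control. Compound-exposed cultures were compared with vehicle cultures, and reduced growth was taken as inhibition.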

[6] = NCI Yeast Anticancer Drug Screen. Data for the mlh1 rad18 strain (AID 175); details: S. cerevisiae mlh1 rad18 strain growth inhibition; at 50.0 µM; hits give high values
Summary of the method: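 Inhibition values reflect reduced growth of mutant yeast versus vehicle-treated controls following compound exposure; the mutations affect DNA damage repair.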

Compound `N#CC1(Nc2ccc(-c3ccc(NC4(C#N)CCCC4)cc3)cc2)CCCC1` has a growth inhibition [1] of 40.8%, a growth inhibition [2] of -16.4% and a growth inhibition [3] of -36.5%. For the same compound, the growth inhibition [4] was -40.9%, the growth inhibition [5] was -2.55% and the growth inhibition [6] was 21.1%.
For `O=C(Nc1ccc(Cl)cc1)C(=O)C1=C(O)c2ccccc2OC1`, the growth inhibition [1] was 16.9%, the growth inhibition [2] was -5.95% and the growth inhibition [3] was -12.3%. For the same compound, the growth inhibition [4] was 11.4%, the growth inhibition [5] was -4.95% and the growth inhibition [6] was 9.15%.
`Cc1cc(=O)n(Cc2ccccc2)n1-c1ccccc1` gave a growth inhibition [1] of -11%, a growth inhibition [2] of 12.8% and a growth inhibition [3] of -0.4%. The growth inhibition [4] was 9.4%, the growth inhibition [5] was 1.2% and the growth inhibition [6] was -17%.
Compound `O=[N+]([O-])c1ccc(S(=O)c2ccc([N+](=O)[O-])cc2)cc1` has a growth inhibition [1] of 24.8%, a growth inhibition [2] of 11.6% and a growth inhibition [3] of 5.5%. For the same compound, the growth inhibition [4] was -11.1%, the growth inhibition [5] was -1.75% and the growth inhibition [6] was -4.75%.
With `Cn1cnc2cc(N3CCOCC3)c([N+](=O)[O-])cc2c1=O` the growth inhibition [1] was 17.4%, the growth inhibition [2] was 12% and the growth inhibition [3] was -0.7%. The growth inhibition [4] was 12.8%, the growth inhibition [5] was -1.9% and the growth inhibition [6] was 17.8%.
With `COc1cc(C=O)ccc1OC(C)=O` the growth inhibition [1] was -33.3%, the growth inhibition [2] was -15.3% and the growth inhibition [3] was -35.9%. It also gave a growth inhibition [4] of -31.4%, a growth inhibition [5] of -10.6% and a growth inhibition [6] of -24.3%.
Compound `CCCCCC/C(C=O)=C\c1ccccc1` has a growth inhibition [1] of 31.8%, a growth inhibition [2] of 17.6% and a growth inhibition [3] of 26.6%. It also gave a growth inhibition [4] of 16.4%, a growth inhibition [5] of -4.6% and a growth inhibition [6] of 20.4%.
`CC(C)(O)C(O)(c1ccccc1)c1ccccc1` showed a growth inhibition [1] of 2.65%, a growth inhibition [2] of 2.75% and a growth inhibition [3] of 16.7%. It also gave a growth inhibition [4] of 6.5%, a growth inhibition [5] of 5.95% and a growth inhibition [6] of 12.8%.
`O=C(O)CCc1c[nH]c2ccccc12` gave a growth inhibition [1] of 10.2%, a growth inhibition [2] of 1.15% and a growth inhibition [3] of 31.8%. For the same compound, the growth inhibition [4] was -55.4%, the growth inhibition [5] was -7.95% and the growth inhibition [6] was 18.5%.
`CCCCC(CC)C(=S)N1CCOCC1` (stereo unspecified) showed a growth inhibition [1] of 0.95%, a growth inhibition [2] of -30.4% and a growth inhibition [3] of -18.8%. For the same compound, the growth inhibition [4] was 7.25%, the growth inhibition [5] was -4.65% and the growth inhibition [6] was -9.25%.
Work on `O=c1oc2ncccc2n1Cc1ccc([N+](=O)[O-])cc1` yielded a growth inhibition [1] of -14.7%, a growth inhibition [2] of -22% and a growth inhibition [3] of 1.25%. For the same compound, the growth inhibition [4] was 20.8%, the growth inhibition [5] was -1.15% and the growth inhibition [6] was 19.6%.
`Cc1ccc(S(=O)(=O)NC(=O)NCc2cccc(Cl)c2)cc1` gave a growth inhibition [1] of -0.3%, a growth inhibition [2] of 28.2% and a growth inhibition [3] of 19.8%. It also gave a growth inhibition [4] of -15.6%, a growth inhibition [5] of 13.9% and a growth inhibition [6] of 6.3%.
For `CCCCN(c1ccccn1)S(=O)(=O)c1ccccc1`, the growth inhibition [1] was -2.3%, the growth inhibition [2] was 19.8% and the growth inhibition [3] was 19.3%. The growth inhibition [4] was 7.6%, the growth inhibition [5] was -3.55% and the growth inhibition [6] was 5.75%.
`CCOC(=O)c1cn2ccccc2c1C(=O)OCC` gave a growth inhibition [1] of 3.5%, a growth inhibition [2] of -3.1% and a growth inhibition [3] of -7.45%. The growth inhibition [4] was -23.2%, the growth inhibition [5] was -4.1% and the growth inhibition [6] was -14.8%.
`N/C(=N\c1nc(N)cc(N)n1)Nc1ccc(S(N)(=O)=O)cc1` showed a growth inhibition [1] of -15.2%, a growth inhibition [2] of 4.25% and a growth inhibition [3] of -6.25%. It also gave a growth inhibition [4] of -32.2%, a growth inhibition [5] of -5.6% and a growth inhibition [6] of -4.15%.
With `CCCCCCCCCCOC(=O)Nc1cccc(O)c1` the growth inhibition [1] was 29.8%, the growth inhibition [2] was 92.8% (active) and the growth inhibition [3] was 95.4% (active). For the same compound, the growth inhibition [4] was 18.9%, the growth inhibition [5] was 96.9% (active) and the growth inhibition [6] was 86.5% (active).
`ClCCOC(CCl)OCCCl` gave a growth inhibition [1] of 24.1%, a growth inhibition [2] of 6.9% and a growth inhibition [3] of 22.1%. For the same compound, the growth inhibition [4] was 20.4%, the growth inhibition [5] was 6.5% and the growth inhibition [6] was 14.5%.
Work on `NC(=O)NC=O` yielded a growth inhibition [1] of 10.8%, a growth inhibition [2] of -3.95% and a growth inhibition [3] of 14.7%. For the same compound, the growth inhibition [4] was 1.25%, the growth inhibition [5] was -14.6% and the growth inhibition [6] was 14.3%.
With `N#C/C(=C\c1ccc(Cl)cc1)C(=O)c1ccccc1` the growth inhibition [1] was 9.4%, the growth inhibition [2] was 12.8% and the growth inhibition [3] was 29.8%. For the same compound, the growth inhibition [4] was 20.9%, the growth inhibition [5] was 6.95% and the growth inhibition [6] was 22.7%.
`O=C(OC1CCCC1)C1(O)CCCCC1` showed a growth inhibition [1] of 18.2%, a growth inhibition [2] of 12.7% and a growth inhibition [3] of 3.8%. The growth inhibition [4] was 10.5%, the growth inhibition [5] was -2.15% and the growth inhibition [6] was -16.2%.
For `O=C(Nc1cccc(Cl)c1)C(=O)C(C(=O)c1ccc2ccccc2c1)C1OC(=O)c2ccccc21` (stereo unspecified), the growth inhibition [1] was 39%, the growth inhibition [2] was 18.4% and the growth inhibition [3] was 26.1%. It also gave a growth inhibition [4] of 37.2%, a growth inhibition [5] of 22.9% and a growth inhibition [6] of -9.1%.
